# In paper PMC5540273 (PLoS ONE, 2017):
# Legend:
# Settings in all cases: concentration: 1 μM, replicates: in singlicate; n = 1
# DLK = test system: T1, DLK
# T1 construct: gene MAP3K12
# DMPK2 = test system: T2, DMPK2
# T2 construct: gene CDC42BPG
# DMPK = test system: DMPK
# DRAK1 = test system: T3, DRAK1
# T3 construct: gene STK17A
# DRAK2 = test system: T4, DRAK2
# T4 construct: gene STK17B
# DYRK1A = test system: DYRK1A
# DYRK1B = test system: DYRK1B
# DYRK2 = test system: DYRK2
# EGFR = test system: EGFR
# EIF2AK1 = test system: EIF2AK1
# 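Also: KINOMEscan kinase panel screen.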
Structure (SMILES),%Inh (DLK) [%],%Inh (DMPK2) [%],%Inh (DMPK) [%],%Inh (DRAK1) [%],%Inh (DRAK2) [%],%Inh (DYRK1A) [%],%Inh (DYRK1B) [%],%Inh (DYRK2) [%],%Inh (EGFR) [%],%Inh (EIF2AK1) [%]
CCC(=O)c1c(-c2ccccc2)c2cc(Cl)ccc2c(=O)n1Cc1cc(C(=O)NC2CC2)n(C)n1,49,0,0,0,3,0,48,2,0,0
CCc1nc(-c2cccc(C)c2)c(-c2ccncc2)s1,0,79,0,0,0,0,0,0,0,9
FC(F)(F)c1ccc(-c2ncn(CCCN3CCOCC3)c2-c2ccncc2)cc1 [SB-217780],0,1,28,15,6,6,0,25,19,10
CCCNC(=O)Nc1ccc(Oc2ncnc3ccn(C)c23)cc1,0,0,0,0,12,16,68,24,15,0
CCn1c(-c2nonc2N)nc2ccccc21 [SB-693162/GW549034],0,0,0,9,0,49,16,37,0,48
COc1ccc(-c2cc3c(C)nc(N)nc3n([C@H]3CC[C@H](OCCO)CC3)c2=O)cn1,0,0,8,16,14,0,0,0,12,8
Cc1ccccc1COc1cc(-n2cnc3cc(Cl)ccc32)sc1C(N)=O [GW813349],0,2,0,0,1,15,34,19,2,6
O=c1cc(N2CCOCC2)nc2n(Cc3ccc(F)c(Cl)c3)ccn12 [GSK2297099],6,0,0,0,0,12,39,0,18,0
Cc1nnc(-c2ccc3ncn(-c4ccc(S(C)=O)cc4)c3c2)o1 (stereo not shown),0,0,1,3,18,0,26,7,0,0
CCC(=O)c1c(-c2ccccc2)c2cc(Cl)ccc2c(=O)n1Cc1cc(S(C)(=O)=O)n(CC(F)F)n1,0,0,0,0,0,0,13,17,1,0
Cc1cccc(-c2cc(-c3c[nH]nc3-c3ccccn3)ccn2)c1 [GW679395],13,1,0,0,0,24,0,0,31,0
CCS(=O)(=O)c1ccc(OC)c(Nc2ncc(-c3ccc(F)cc3)o2)c1.Cl [GW591947],25,13,6,10,0,12,0,17,4,5
OCCCNc1nccc(-c2c(-c3cccc(C(F)(F)F)c3)nn3cc(C(F)(F)F)ccc23)n1 [GW630813],37,39,0,0,0,26,0,0,26,0
Nc1ncnc2c1ncn2-c1cccc2ccccc12 [SKF-97184],0,0,0,7,0,0,30,6,45,0
CCC(=O)c1c(-c2ccccc2)c2cc(Cl)ccc2c(=O)n1Cc1ccc(C(=O)O)cc1,0,0,0,0,2,0,39,15,0,0
COc1cc2ncn(-c3cc(OCCCc4ccccc4)c(C(N)=O)s3)c2cc1OC [GSK205189],0,0,0,0,0,7,0,0,15,1
COc1cccc(C2=C(N(C)c3ccccc3)C(=O)NC2=O)c1 [SB-334865],4,0,0,0,0,4,0,0,36,0

Structure (SMILES),%Inh (DLK) [%],%Inh (DMPK2) [%],%Inh (DMPK) [%],%Inh (DRAK1) [%],%Inh (DRAK2) [%],%Inh (DYRK1A) [%],%Inh (DYRK1B) [%],%Inh (DYRK2) [%],%Inh (EGFR) [%],%Inh (EIF2AK1) [%]
Cc1cc(Nc2nc(-c3cccc(C)n3)nc3ccccc23)ccn1 [GW872411],0,2,0,0,0,0,2,0,0,0
Cl.c1ccc(Cn2cnc3cc(Nc4ncnc5ccccc45)ccc32)cc1 [GW272142],6,11,0,0,0,17,2,21,20,0
CN1C(=O)C(Nc2ccccc2)=C(c2ccccc2)C1=O [SB-300079],1,0,0,0,0,0,17,10,16,0
COC(=O)c1c(-c2ccccc2)c2cc(C)ccc2c(=O)n1Cc1ccccc1,0,0,0,0,0,0,6,0,0,0
Nc1ncnc2c1ncn2-c1ccc(Cl)cc1 [AH2635],27,12,0,17,0,0,0,2,15,0
CCC(=O)c1c(-c2ccccc2)c2cc(Cl)ccc2c(=O)n1Cc1cc(S(C)(=O)=O)n(CC(N)=O)n1,0,0,0,0,0,0,0,0,0,0
COc1cccc(-n2cnc3c(N)ncnc32)c1 [SKF-97416],17,7,11,37,0,12,2,39,18,35
C[C@@H]1CC[C@H](C(=O)NC2CCCCC2)CN1c1cc(-c2ccc3c(N)n[nH]c3c2)nc(N)n1 [GSK2291363],31,23,0,20,0,23,6,20,45,0
CC(C)(C)c1ccc(C(=O)Nc2cn3cc(-c4ccccc4)ccc3n2)cc1,0,0,0,0,0,0,0,37,5,0
COc1cc2ncn(-c3cc(OCc4ccc(S(C)(=O)=O)cc4)c(C(N)=O)s3)c2cc1OC [GW869979],13,10,0,0,23,22,20,1,25,7
Cn1c(=O)c(F)c(Nc2ccc(I)cc2F)c2c(=O)n(OC[C@H](O)CO)cnc21,0,20,17,0,10,0,0,0,3,0
CCCC(=O)Nc1n[nH]c2ncc(-c3cccc4ccccc34)cc12 [SB-642057],0,4,0,0,0,30,0,4,20,13
Cc1nn2c(=O)cc(N3CCOCC3)nc2n1Cc1cccc(Cl)c1Cl [GSK2342769],12,0,0,0,0,26,29,0,25,0
Fc1cccc(CSc2nnc(-c3ccc4c(c3)CCO4)o2)c1,0,9,0,27,18,62,37,7,17,26
Cc1ccc(-c2ccc3c(ccc4sc5c(c43)NC[C@@H](C)N=C5N(C)C)n2)cn1,0,0,0,0,0,0,0,0,23,7
O=C(Nc1ccc2c(c1)OCO2)NC1CCN(c2ccnc(NCc3ccc(F)cc3)n2)CC1 [GSK1379859],22,16,0,6,0,7,14,5,44,10
Nc1nc(N)c2nc(-c3ccccc3)[nH]c2n1 [SKF-12778],1,0,25,8,0,34,13,44,14,21
